Source: PMC4336329 (PLoS ONE, 2015)
The campaign covered roughly 310,000 compounds. About 14,000 (4.5%) showed an effect of 50% or more. Effects have a minus sign here. Many of the other results were omitted from the sample, so strong results are more common in it than they were.

What follows are compounds tested against human ether-à-go-go-related gene (hERG) potassium channel (human, UniProt Q12809) (assay: primary screen, population patch clamp on CHO cells stably expressing hERG; higher = less effect of the substance).
Chain of human ether-à-go-go-related gene (hERG) potassium channel (Q12809 whole entry, looked up): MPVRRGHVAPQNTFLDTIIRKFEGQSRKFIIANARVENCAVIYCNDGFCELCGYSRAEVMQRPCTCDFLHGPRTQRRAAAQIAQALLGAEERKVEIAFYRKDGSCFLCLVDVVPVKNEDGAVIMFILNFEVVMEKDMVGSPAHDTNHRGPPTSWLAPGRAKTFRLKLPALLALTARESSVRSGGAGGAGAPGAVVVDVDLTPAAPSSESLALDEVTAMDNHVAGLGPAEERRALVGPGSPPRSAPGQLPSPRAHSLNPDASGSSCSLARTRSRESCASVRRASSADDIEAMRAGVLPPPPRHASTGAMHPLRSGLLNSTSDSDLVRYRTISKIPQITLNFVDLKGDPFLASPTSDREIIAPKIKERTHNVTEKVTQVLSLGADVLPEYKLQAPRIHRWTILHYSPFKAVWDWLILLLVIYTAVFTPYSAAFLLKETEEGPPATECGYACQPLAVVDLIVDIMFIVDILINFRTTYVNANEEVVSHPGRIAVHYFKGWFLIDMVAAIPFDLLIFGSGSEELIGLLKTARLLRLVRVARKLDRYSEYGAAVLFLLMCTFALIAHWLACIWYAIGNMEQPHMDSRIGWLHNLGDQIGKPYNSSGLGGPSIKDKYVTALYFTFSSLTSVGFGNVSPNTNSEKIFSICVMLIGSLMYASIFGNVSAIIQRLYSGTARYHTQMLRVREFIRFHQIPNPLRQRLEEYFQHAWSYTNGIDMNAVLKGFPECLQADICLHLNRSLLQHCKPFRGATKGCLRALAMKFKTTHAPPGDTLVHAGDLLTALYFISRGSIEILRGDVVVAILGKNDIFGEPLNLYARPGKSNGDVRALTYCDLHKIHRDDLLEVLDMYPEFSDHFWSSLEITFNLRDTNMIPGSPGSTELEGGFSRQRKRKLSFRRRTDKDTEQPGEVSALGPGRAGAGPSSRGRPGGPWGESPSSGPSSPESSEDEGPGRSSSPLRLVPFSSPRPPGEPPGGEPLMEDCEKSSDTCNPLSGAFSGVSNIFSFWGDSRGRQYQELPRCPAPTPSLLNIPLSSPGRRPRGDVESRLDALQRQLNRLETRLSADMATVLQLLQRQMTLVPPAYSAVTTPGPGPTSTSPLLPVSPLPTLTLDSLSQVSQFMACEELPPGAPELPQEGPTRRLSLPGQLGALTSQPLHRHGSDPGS
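Note: peak tail current of the secondary pulse compared with the same well before compound.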

SMILES | hERG current change (%, negative = inhibition) at 10uM [%]
Cc1cc(C(=O)NC2CCCc3ccccc32)ccc1[N+](=O)[O-] (stereo not shown) | 9.18
O=C(c1cc2ccccc2oc1=O)N(Cc1ccco1)CC1CCCO1 (stereo not shown) | 6.96
COc1ccccc1C(=O)Nc1ccnn1C1CCN(C(C)CSC)CC1 (stereo not shown) | -67
O=C(CC12CC3CC(CC(C3)C1)C2)NC1CC1 | 23.2
Cc1cccc(NC(=O)CCN2CCN(C)CC2)c1.Cl | 6.48
O=C(NCC(c1cccs1)N1CCOCC1)c1cc([N+](=O)[O-])ccc1Cl (stereo not shown) | -20.5
Cn1c(=O)[nH]c(=O)c2c1nc(SCCN1CCOCC1)n2Cc1ccccc1 | -54.4
COc1cc2c(cc1OC)CN(C(=S)Nc1ccccc1)CC2 | -7.19
O=C(CSc1cccc2cccnc12)N1CCCC1 | 12
CCn1cc(C(=O)NCc2ccco2)c(=O)c2cc(S(=O)(=O)N3CCCC3)ccc21 | -4.37
CCN(CC)CCCN(C(=O)c1ccccc1C)c1nc(-c2ccc(OC)cc2)cs1 | -55.5
O=C(OCC(=O)N1CCOCC1)c1cccc(S(=O)(=O)N2CCCc3ccccc32)c1 | -24.9
CC1=C(C(=O)OCc2ccccc2)C(c2ccc(Cl)cc2Cl)NC(=O)N1CCCCCC(=O)O (stereo not shown) | -16.2
COCCn1c(=NC(=O)c2nc3ccccc3s2)sc2cc(S(C)(=O)=O)ccc21 | -21
CCOC(=O)c1nn(-c2ccccc2F)c(-c2ccccc2)c1C(=O)c1ccccc1 | 7.34
CCN(CC)C1=NC=CC(c2ccccc2)=CC1C (stereo not shown) | -55.1
c1ccc(-c2cc(N3CCOCC3)nc(-c3ccccc3)n2)cc1 | -5.46
Cn1cnc2c1c(=O)n(Cc1cccc(F)c1)c(=O)n2C | 12
COc1cc(CNCc2ccccc2)ccc1OCC(O)c1ccccc1.O=C(O)C(=O)O (stereo not shown) | -24.9
Cc1cc(Cl)c(OCCCNCc2ccccc2)c(Br)c1.O=C(O)C(=O)O | -51.8
COc1cc(OC)cc(Oc2ccc(S(=O)(=O)N3CCCCC3)cc2[N+](=O)[O-])c1 | 1.5
COCC(=O)N1CCC(Oc2ccc(C(=O)NC3Cc4ccccc4C3)cc2)CC1 | -3.57
COc1ccc(NC(=O)C(=O)N/N=C\c2ccc(CNC(=O)C(=O)Nc3ccc(C)c(C)c3)o2)c(OC)c1 | 9.12
O=C(c1ccco1)c1cn(Cc2ccccc2)c2ccccc12 | -6.75
COc1ccc(N2CCN(c3ccc(C(N)=O)cc3[N+](=O)[O-])CC2)cc1 | 2.51
CCOC(=O)/C(C#N)=C/c1cccc([N+](=O)[O-])c1 | 25
O=S(=O)(c1ccc2ccccc2c1)N1CCN=C1SCc1cccnc1 | -43.9
O=S(=O)(NC1CCCCC1)c1ccc(N2CCOCC2)nc1 | -2.81

SMILES | hERG current change (%, negative = inhibition) at 10uM [%]
CCc1ccc2c(CN3CCc4cc(OC)c(OC)cc4C3)cc(=O)oc2c1 | -66
COc1cccc(C(=O)NCCN2CCN(c3ccc(Cl)cc3)CC2)c1 | -49.8
COCCNC(=O)C1CC(=O)N(c2ccc(F)c(Cl)c2)C1 (stereo not shown) | -2.89
COc1ccc(C(=O)NCC(=O)NCC(=O)OCc2ccc(Cl)cc2)cc1 | -6.07
CC1CC(C)CN(CCCNC(=O)c2ccc(CS(=O)(=O)Cc3cccc(Cl)c3)o2)C1 (stereo not shown) | -69.1
CCOc1ccccc1OCC(=O)Nc1ccccc1C(=O)NC1CC1 | 3.61
CCOc1cccc(CN2CCC(n3nccc3NC(=O)c3ccc4c(c3)OCO4)CC2)c1 | -43.2
CCOc1ccc2[nH]c(=O)c(CN(CCCN3CCOCC3)Cc3nnnn3Cc3ccc(OC)cc3)cc2c1 | -60.9
Cc1cccc(NS(=O)(=O)c2ccc3nc(-c4ccccc4)[nH]c3c2)c1C | 11.8
Cc1cccc(NC(=O)c2nc[nH]c2C(=O)N2CCC(C)CC2)c1 | 1.29
Cc1c(NC(=O)c2cc3nc(-c4ccc(Cl)cc4)cc(C(F)(F)F)n3n2)c(=O)n(-c2ccccc2)n1C | -55.3
Cc1ccc(OCCC(=O)O)cc1 | 13.4
CCOC(=O)c1cc2c(=O)n3ccccc3nc2n(Cc2ccco2)c1=NC(=O)c1ccc(OC)cc1 | -54.3
NS(=O)(=O)c1ccc(CCNC(=O)/C=C/c2cccc([N+](=O)[O-])c2)cc1 | -13.7
N#Cc1cccc(NC(=O)COc2ccc(-n3ccnc3)cc2)c1 | -67.5
CCN(C(=O)COC(=O)c1cc(S(=O)(=O)Nc2c(C)n(C)n(-c3ccccc3)c2=O)ccc1Cl)C1CCCCC1 | -49.9
Cc1cc(C)c2nc(SCC(=O)NC(=O)c3cccn3C)cc(C)c2c1 | -2.66
O=C(NC1(c2ccccc2)CC1)C1CCC(=O)N(Cc2ccc(Cl)cc2)C1 (stereo not shown) | -24.1
Cc1nn2c(NCCCN(C)C)c3c(nc2c1-c1ccccc1)CCCC3 | -32.2
CCN(CC)CCN=C(C)c1c(O)n(-c2ccccc2OC)c(=O)[nH]c1=O | 4.71
Cc1cc(C)cc(OCC(O)CN2CCN(C(=O)c3ccco3)CC2)c1 (stereo not shown) | -43.7
CC(C)(C)C(=O)CNS(=O)(=O)c1ccc(S(=O)(=O)NC2CC2)cc1 | 12.3
O=C(Nc1ccccc1OC(F)F)C1CCCN1C(=O)c1cccs1 (stereo not shown) | 1.98
CCOC(=O)c1c(C)c(C(=O)NCCN2CCOCC2)c(C)n1C | 15.1
OCCC1CN(Cc2ccn[nH]2)CCN1Cc1ccc(F)c(F)c1 (stereo not shown) | 9.54
CC(=O)c1ccc(OCC(O)CN2CCN(Cc3ccc4c(c3)OCO4)CC2)cc1.Cl (stereo not shown) | -49.8
CCn1c(SCC(=O)NC2CCCC2)nnc1-c1cccnc1 | 5.55
